Test results: PubChem BioAssay AID651812 (National Center for Advancing Translational Sciences (NCATS), 2012)
Out of some 2,100 compounds screened, about 650 (31%) were called active. Another 16% or so got no clear call; they are omitted. Calls come from the whole dose curve; as a rule, active = well fitted inhibition curve with a large enough effect; inconclusive = small, poorly fitted or top-dose-only effect; inactive = flat fitted curve, though single readings scatter. Some of the results follow. Where a call stands in place of a potency, no number is given.

Assay: qHTS for inhibitors of Vif-A3G interactions: Cherry picks; note: nearly all actives have a fitted effect of over 80% in size
Settings: HeLa A3G-eYFP + Vif (tagged APOBEC3G with the HIV-1 protein that degrades it), 24 h; Potency: eYFP fluorescence increase; series mostly up to 36.9 µM
Outline: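 HeLa cells stably expressing A3G-eYFP and Vif, cultured overnight then exposed to compounds at several concentrations for 24 hours at 37 C, 5% CO2; cellular yellow fluorescence (488 nm ex, 500-530 nm em) imaged on Acumen, MG132 positive control.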
Potency is the fitted concentration of half-maximal effect.

SMILES | Potency
CN(C)CCCNc1cc(N2CCN(C3CCCCC3)CC2)c2noc3c2c1C(=O)c1ccccc1-3 | 20.6 µM (active)
N#Cc1c(-c2ccc(F)cc2)c(-c2ccc(F)cc2)nn(CCO)c1=O | 12.5 µM (active)
CCOC(=O)N1CCc2c(sc3c2C(=O)NC(c2ccc(N(C)C)cc2)N3)C1 (stereo not drawn) | 20.6 µM (active)
Cc1cc(C)nc(NC(=S)Nc2cccc(Cl)c2Cl)c1 | inactive
COCc1ccc(O)c2ncccc12 | inactive
CC(C)n1cc(/C=C/c2cc[n+](C)cc2)c2ccccc21 | 0.25 µM (active)
Cc1cc(NC(=O)Nc2nnc(N(C)Cc3ccccc3)s2)ccc1Br | inactive
Cc1ccc(CN(C(=O)c2ccccc2F)c2ccccn2)o1 | inactive
COc1ccc(NC(=O)C2Cc3c(-c4cccc(NC(C)=O)c4)ccnc3O2)cn1 (stereo not drawn) | inactive
O=C(O)c1ccccc1N/N=C/c1c(Sc2nnnn2-c2ccccc2)nc2ccccn2c1=O | 3.53 µM (active)
N#CCC(=O)N/N=C/c1ccc(N2N=C(c3ccccc3)CC2c2ccccc2)cc1 (stereo not drawn) | 20.6 µM (active)
Cc1c(C(=O)N2CCOCC2)[nH]c2c1C(=O)CC(c1ccccc1Cl)C2 (stereo not drawn) | inactive
Cc1cc2c(cc(C(=O)OCC(=O)NCc3cccs3)n2C(C)C)o1 | inactive
CCOC(=O)c1cnc(-n2nc(C)cc2C)nc1NNc1nc(-c2ccccc2)cc(-c2ccccc2)n1 | inactive
Fc1ccc(COc2ccc3ccccc3c2CNc2nn[nH]n2)cc1 | inactive
CCN(CC)C(=O)Cn1c(C)c(/C=C/c2cc[n+](C)cc2)c2ccccc21 | 12.5 µM (active)
CC(C)OC(=O)c1cc(C(=O)c2cc(F)ccc2O)coc1=N | 20.6 µM (active)
COc1ccc(-c2csc(-c3ccc(O)cc3)n2)cc1 | inactive
COCCCNC(=S)N/N=C/c1ccc(OC)cc1 | inactive
NC(=S)N/N=C/c1ccccc1OC(=O)/C=C/c1ccccc1 | inactive
CC(C)(C)NC(=S)N/N=C\c1ccc(-c2ccc([N+](=O)[O-])cc2)o1 | 20.6 µM (active)
CCOC(=O)N1CCN(C(=O)c2[nH]c(C(F)(F)F)nc2-c2ccccc2)CC1 | inactive
N#C/C(=C/c1ccc(N2CCOCC2)o1)c1ccc(Cl)cc1 | 1.46 µM (active)
CN1CCCc2cc(/C=C/c3ccnc4ccccc34)ccc21 | 5.17 µM (active)
O=C(NNc1ncc(C(F)(F)F)cc1Cl)c1c(Cl)cccc1Cl | inactive

SMILES | Potency
CC[n+]1c(C=C2C=C(C)OC(C)=C2)sc2ccccc21 | 8.2 µM (active)
O=C1NC(c2ccccc2Br)=N/C1=C\c1ccco1 | inactive
c1ccc2c(-c3nc4ccccc4[nH]3)cccc2c1 | inactive
Cc1cc(/C=C2\SC(=S)N(C)C2=O)c(C)n1-c1ccc(O)cc1 | 20.6 µM (active)
CNc1ccc(/C=C/c2ccnc3ccccc23)cc1 | 18.4 µM (active)
CCOC(=O)Cc1ccc(Nc2nc3cc(-c4sccc4C)sc3c(=O)n2C)cc1 | inactive
COc1ccccc1N(C)S(=O)(=O)c1ccc(C(=O)OCC(=O)N2CCC2)cc1 | inactive
CCOC(=O)c1ccc(NC(=O)Cn2ncc(Cl)c(Cl)c2=O)cc1 | inactive
CC(=O)Nc1cccc(-c2ccnc3c2CC(C(=O)Nc2ccc4c(c2)OCO4)O3)c1 (stereo not drawn) | inactive
CN1CCC(OC(=O)c2cc3cc(Cl)cc(Cl)c3oc2=O)CC1 | inactive
COc1ccc(OC)c(NC(=O)c2sc3nc(Cc4ccccc4)cc(C(F)(F)F)c3c2N)c1 | 4.61 µM (active)
CCOc1cc(C)nc(NCc2ccccc2)n1 | inactive
Oc1ccccc1-c1nc(NCc2ccccc2)c2ccccc2n1 | 20.6 µM (active)
COc1ccc(-c2cnc3c(c2)CCC3(C#N)C#N)cc1 | inactive
CC12CC3CC(C)(C1)CC(C(=O)NC(=S)N1CCOCC1)(C3)C2 | inactive
COc1cc(/C=C2/CCC/C(=C\c3cc(O)c(OC)c(Cl)c3)C2=O)cc(Cl)c1O | 18.4 µM (active)
COc1cc(C=C2C(=O)c3ccccc3C2=O)cc(OC)c1OC | inactive
COc1ccc(C(=O)N2CCN(c3cccc(Cl)c3)CC2)cc1S(=O)(=O)NC1CC1 | inactive
CC(=O)Nc1ccc(NC(=O)C/C(C)=N/NC(N)=S)cc1 | inactive
CCCCN(CCCC)c1ccc(/C=C/c2ccnc3ccccc23)cc1 | 16.4 µM (active)
Cc1cccc(Nc2nnc(SC/C(O)=C(\C#N)c3nc4ccccc4[nH]3)s2)c1 | inactive
CC(NC(=O)c1ccc(Nc2nc3ccccc3n3nnnc23)cc1)c1ccccc1 (stereo not drawn) | 18.4 µM (active)
COc1ccc(N(C)S(=O)(=O)c2cccc3cccnc23)c(OC)c1 | inactive
COc1ccc(-c2ccc3c(c2)S(=O)(=O)c2cccc(C(=O)NCCOc4ccccc4)c2C3=O)cc1OC | 12.5 µM (active)
COc1ccc2nc(NC(=O)Nc3ccccc3OC)sc2c1 | inactive

SMILES | Potency
COC(=O)C1C2CC3c4[nH]c5cc(OC)ccc5c4CCN3CC2CC(OC(=O)CC(C)=O)C1OC (stereo not drawn) | 18.4 µM (active)
COc1cccc(C2=CC(c3ccccc3)n3nnnc3N2)c1 (stereo not drawn) | inactive
N#CC1=C(N)Oc2cc(N)ccc2C1C1CC=CCC1 (stereo not drawn) | inactive
CCOC(=O)N1CCN(/C=C(\C#N)c2nc3ccccc3s2)CC1 | 18.4 µM (active)
COC(=O)c1sccc1NC(=S)Nc1cc(C)cc(C)c1 | inactive
CCN1/C(=C/c2ccc3ccccc3[n+]2CC)C=Cc2ccccc21 | 9.2 µM (active)
CC(=O)c1c(C)oc2c1cc(NS(=O)(=O)c1ccc(Br)cc1)c1ccccc12 | inactive
Cc1ccc(NS(=O)(=O)c2cc([N+](=O)[O-])ccc2N/N=C/c2sc(N3CCOCC3)nc2-c2ccccc2)c(C)c1 | 0.158 µM (active)
O=c1oc2c3c4c(cc2c(C(F)(F)F)c1CCN1CCOCC1)CCCN4CCC3 | 7.31 µM (active)
CCOC(=O)c1sc(NC(=S)NC(=O)c2ccco2)nc1C | inactive
Fc1ccc2nc3[nH]c4ccccc4c3nc2c1 | 1.4 µM (active)
COc1cc(CCC(=O)Nc2nnc(C)s2)cc(OC)c1OC | inactive
O=C(Cn1ncc(Cl)c(Cl)c1=O)NC(=O)NC1CCCCC1 | inactive
O=C(NCc1ccccc1)C1Cc2c(-c3cccc(F)c3)ccnc2O1 (stereo not drawn) | inactive
Cc1cc(C)n(S(=O)(=O)/C=C/c2ccccc2)n1 | inactive
COc1ccc(/C=N\NC(=O)c2ccccc2F)cc1COc1ccc(F)cc1F | inactive
COc1cc(CNCCSc2nnnn2C)ccc1OCc1c(F)cccc1Cl | inactive
CC(C)n1c(O)c(N=Nc2ccc(Cl)nn2)c2ccccc21 | 16.4 µM (active)
COc1ccc2oc(=O)c(-c3nc4ccccc4o3)cc2c1 | 20.6 µM (active)
CCC[N+](C)(C)c1ccc(/C=C/c2ccncc2)cc1 | 18.4 µM (active)
COc1ccc(NC(=O)C(NC(=O)/C=C\c2ccc3c(c2)OCO3)c2ccccc2)cc1 (stereo not drawn) | inactive
O=[N+]([O-])c1ccc(N/N=C/c2c[nH]c3ccccc23)c(S(=O)(=O)Nc2ccc(Cl)cc2)c1 | 18.4 µM (active)
CCc1ccc(CNC(=O)Cc2ccc(NC(=O)C3=C(C)OCCS3)cc2)cc1 | inactive
O=C(CSc1nc2ccccc2s1)c1cc2ccccc2o1 | inactive
COc1ccc(NC(=O)CSc2ccc3c4c(cccc24)C(=O)c2ccccc2-3)cc1 | 7.31 µM (active)

SMILES | Potency
CC(C)(C)NCC(=Cc1ccccc1)C(=O)c1ccccc1 | inactive
Cc1cc(C)cc(NC2=NC3(CCCCC3)N=C(N)N2)c1 | inactive
COc1ccc(N/C=C/C(=O)c2sc(-c3ccccc3)nc2C)cc1 | inactive
CCn1cc(/C=C/c2cc[n+](C)cc2)c2ccccc21 | 1.77 µM (active)
COc1ccc(-n2nnnc2S(=O)(=O)Cc2ccc(C(=O)O)cc2)cc1 | inactive
COc1cnc(-c2ccccn2)nc1Oc1ccc(F)cc1F | inactive
Cc1[nH][nH]c(=O)c1C(c1c(C)[nH][nH]c1=O)c1cn(Cc2ccccc2Cl)c2ccccc12 | inactive
CCCCN(CCCC)S(=O)(=O)c1ccc(C(=O)Nc2sc3c(c2C(N)=O)CCN(CC)C3)cc1 | 29.1 µM (active)
C=C1C(=O)O[C@H]2C1CC[C@@](C)(O)C13C=CC(C)(C21)C1(C3)C(=O)O[C@@H]2C3C(C)=CCC3[C@](C)(O)C[C@H](OC(C)=O)C21 (stereo partly drawn) | inactive
CC(C)(C)C(=O)Nc1sc2c(c1C#N)CCN(Cc1ccccc1)C2 | inactive
O=C(NCc1ccco1)C1Cc2c(-c3cccc(F)c3)ccnc2O1 (stereo not drawn) | inactive
Cc1ccc(O)c(NC(=O)c2cc(-c3ccccc3O)no2)c1 | 20.6 µM (active)
c1ccc(Nc2nc(-c3ccccn3)cs2)cc1 | inactive
O=C1CC(c2ccccc2F)c2cc3c(cc2N1)CCC3 (stereo not drawn) | inactive
COCCOC(=O)c1[nH]c2c(c1C)C(=O)CC(c1ccccc1)C2 (stereo not drawn) | inactive
O=C(Cn1ncc(Cl)c(Cl)c1=O)Nc1ccc2c(c1)OCO2 | inactive
O=C(CC1CC2CCC1C2)Nc1nc(-c2ccccn2)cs1 (stereo not drawn) | inactive
COc1ccc(/C=C/c2ccnc3ccccc23)c(OC)c1 | inactive
O=C(N/N=C/c1ccc(Cl)cc1)c1cc2c(s1)-c1ccccc1CC2 | inactive
CC(=O)N/N=C/c1cc(C(C)(C)C)cc(/C=N/NC(C)=O)c1O | 23.1 µM (active)
COc1cc(OC)cc(C(=O)Nc2ccc(N3CCN(C(=O)c4cccs4)CC3)cc2)c1 | inactive
COc1cccc(C2=CC(c3cc(Br)ccc3F)n3nnnc3N2)c1 (stereo not drawn) | inactive
CCC(=O)Nc1ccccc1-c1nc2ccccc2n(C(C)C(=O)Nc2ccc(OC)cc2)c1=O (stereo not drawn) | 18.4 µM (active)
